# In all, about 96,000 compounds went through this assay and about 19,000 (20%) were called active. These entries were drawn from the full list. Values without a mark were called inactive.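 The calls were made as follows: active = blocking of liver enzyme CYP2C9 beyond about 50% at 5 µM (limit read from the data); inactive = the rest.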
# Target: Cytochrome P450 2C9 (Homo sapiens) (UniProt P11712)
# Assay: blockers of cytochrome P450 2C9 activity – biochemical, luminescence, ADME assay, primary screen (AID 777)
# Details: CYP2C9 Supersomes, luciferin-H conversion, at 5 µM, active compounds read high
# Chain of Cytochrome P450 2C9 (Homo sapiens) (P11712 whole entry, looked up): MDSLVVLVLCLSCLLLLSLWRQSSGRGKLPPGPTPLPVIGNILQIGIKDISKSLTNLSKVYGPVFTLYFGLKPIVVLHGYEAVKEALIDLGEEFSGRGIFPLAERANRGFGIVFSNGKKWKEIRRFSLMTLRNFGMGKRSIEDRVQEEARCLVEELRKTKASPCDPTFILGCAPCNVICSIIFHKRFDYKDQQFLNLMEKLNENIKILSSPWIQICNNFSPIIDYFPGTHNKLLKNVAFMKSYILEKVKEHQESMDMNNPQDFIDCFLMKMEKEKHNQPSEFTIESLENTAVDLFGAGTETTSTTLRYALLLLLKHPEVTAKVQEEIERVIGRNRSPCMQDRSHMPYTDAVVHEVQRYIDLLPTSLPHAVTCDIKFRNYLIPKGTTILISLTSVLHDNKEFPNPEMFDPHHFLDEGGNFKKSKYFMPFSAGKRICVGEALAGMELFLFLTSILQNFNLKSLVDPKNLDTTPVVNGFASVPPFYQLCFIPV
row,Compound,inhibition
1,CCn1c(SCC(=O)Nc2cccc(F)c2)nnc1-c1cc2cc(Br)ccc2o1,36%
2,CCOC(=O)N1CCC(NC(=O)Cn2cc3c(n2)CCCCC3)CC1,-10.8%
3,Cc1noc(C)c1C(=O)OCC(=O)/C=C1\N(C)c2ccccc2C1(C)C,55.7% (active)
4,COc1ccccc1N1CCN(C(=O)c2cn(-c3ccccc3)nc2-c2cccnc2)CC1,92% (active)
5,CCCOc1ccc(N2C(=O)CC(N(CCc3ccc(S(N)(=O)=O)cc3)C(C)=O)C2=O)cc1 (stereo not drawn),-11.4%
6,O=S(=O)(Nc1nccs1)c1ccc2c(c1)OCCO2,-23.3%
7,COc1cc(/C=N/O)cc(Br)c1OS(=O)(=O)c1ccc(C)cc1,67.9% (active)
8,COc1cc(-c2nc(-c3ccncc3)no2)cc(OC)c1OC,76.6% (active)
9,CC(C)c1ccc(N2CC(C(=O)Nc3nccs3)CC2=O)cc1 (stereo not drawn),78.1% (active)
10,O=C(NCc1ccco1)c1sc2cccc(F)c2c1Cl,-26.6%
11,O=c1cc(CSc2ccc(Cl)cc2)nc(N2CCOCC2)[nH]1,8.5%
12,Cc1ccccc1OCc1nnc(SCC(=O)N2c3ccccc3Sc3ccc(Cl)cc32)o1,57.3% (active)
13,C/C(=C\C(=O)c1ccc(Br)cc1)N1CCCCC1,2.1%
14,CC1CN(C2CCCCC2)c2nc3c(c(=O)n(C)c(=O)n3C)n2C1 (stereo not drawn),82.2% (active)
15,CCn1nnc(NC(=O)c2cc(Cl)c(OC)c(Cl)c2)n1,-1.7%
16,CCCCn1nnnc1NCc1cc(OC)c(OC)c(OC)c1,45.3%
17,O=C(CSc1nnc2scc(-c3ccc(F)cc3)n12)NCc1ccco1,55% (active)
18,C=CCSc1nc2c(c(=O)[nH]1)C(C(C)C)C(C#N)=C(N)O2 (stereo not drawn),17.7%
19,COc1ccccc1-n1cnc2cc(NS(=O)(=O)c3ccccc3)ccc21,82.5% (active)
20,CC(C)OC(=O)C(C#N)c1nc2ccccc2nc1N1CCN(Cc2ccccc2)CC1 (stereo not drawn),62.6% (active)
21,O=C(CSC1=Nc2ccccc2C2=NC(c3ccccc3)C(=O)N12)NCC1CCCO1 (stereo not drawn),39.3%
22,Cc1ccc(OCC(=O)Nn2cnc3ccccc32)cc1,6.6%
23,O=C(/C=C/c1ccc(Cl)cc1Cl)NCc1ccco1,-2.5%
24,CCOc1ccc(NC(=O)CSc2nc3c(c(=O)n2-c2ccccc2OC)SCC3)cc1,40.8%
25,CCOC(=O)C1CCN(C(=O)Nc2ccc(Cl)cc2)CC1,53.3% (active)

row,Compound,inhibition
1,O=C(NC1(C(F)(F)F)N=C2SCCN2C1=O)c1ccco1 (stereo not drawn),-10%
2,CCOc1c(OC)cc(C2C(C#N)=C(N)Oc3n[nH]c(-c4ccncc4)c32)cc1OC (stereo not drawn),20.1%
3,CN(C)c1ccc(CNC23CN4CN(CN(C4)C2)C3)cc1,-4.7%
4,CC1CN(C(=O)c2ccc3c(c2)OCO3)OC(c2ccccc2)O1 (stereo not drawn),35%
5,Nc1ncc(-c2cc3ccccc3oc2=O)s1,24%
6,CCCOc1ccc(N2CC(C(=O)Nc3ccccn3)CC2=O)cc1 (stereo not drawn),8.9%
7,CCOC(=O)c1c(NC(=O)CCC(=O)NCc2ccco2)sc2c1CCCC2,41.9%
8,COc1cc(CC(=O)NCc2cccs2)cc(OC)c1OC,-31%
9,CC(C)(C)N1CC(c2nc3ccccc3n2Cc2ccc(F)cc2)CC1=O (stereo not drawn),22.8%
10,COc1ccc(C2=NOC(C(=O)NCc3ccco3)C2)cc1OC (stereo not drawn),-31.2%
11,CCOC(=O)c1sc(NC(=O)CSc2nc(C)cc(C(F)(F)F)n2)c(C#N)c1C,24.8%
12,CCc1c(C)nc2cc(-c3cccs3)[nH]n2c1=O,30.3%
13,CCOc1cccc(=O)c2c(C)n(CC3CCCO3)c(C)c12 (stereo not drawn),59.7% (active)
14,Cc1c(C)c2cc3c4c(oc3c(C)c2oc1=O)CCCC4,9.6%
15,CCS(=O)(=O)Nc1ccc(C2=NN(S(=O)(=O)c3ccc(F)cc3)C(c3ccco3)C2)cc1 (stereo not drawn),87.7% (active)
16,CC(=O)Nc1cccc(/C(C)=N/NC(=O)c2ccccc2Cl)c1,0.2%
17,CCN1CCCC1CNC(=O)c1cc2c(=O)n(C)c3ccccc3c2n1C (stereo not drawn),8.3%
18,CN1C(=O)c2ccc(NC(=O)C3CCCCC3)cc2C1=O,3.3%
19,O=C(OC(C(=O)NC1CCCC1)c1ccc(F)cc1)c1ccno1 (stereo not drawn),13.9%
20,COC(=O)c1ccccc1Sc1c(/C=N/OCc2ccc(Cl)cc2)c(C(F)(F)F)nn1C,89.6% (active)
21,CCCNC(=O)CN(Cc1ccccc1F)S(=O)(=O)c1ccc(C)cc1,74.3% (active)
22,Cc1cc(C)c2c3c(sc2n1)C(c1ccccc1)C(C#N)=C(N)O3 (stereo not drawn),11%
23,CC(C)(C)NC(=O)COc1ccc(CNc2ccc3[nH]c(=O)[nH]c3c2)cc1,31.4%
24,Cc1ccc(C(=O)N2CCN(C(=O)N3CCOCC3)CC2)cc1,11.5%
25,CCn1cc(C(=O)NCc2ccc3c(c2)OCO3)c2cc(OC)c(OC)cc2c1=O,31.5%

row,Compound,inhibition
1,O=C(CSc1nnc2ccccn12)c1ccccc1,-8.3%
2,CCOC(=O)N1CCN(C(=O)CNC(=O)Cc2ccc(Cl)cc2)CC1,10.1%
3,CC1(C)C(=O)C2(CCCCC2)C(=O)OC1c1cccs1 (stereo not drawn),-9.3%
4,Cc1ccc(S(=O)(=O)NCc2csc(C)n2)c(C)c1,9.2%
5,Cc1ccc2oc(=O)c3cnn(CC(=O)N4CCN(c5ccccn5)CC4)c3c2c1,20.1%
6,CCOC(=O)n1c(SCC(=O)N(CC)CC)nc2ccccc21,30.9%
7,CCc1ccccc1N(CC(=O)N1CCN(c2ccccc2F)CC1)S(C)(=O)=O,2.9%
8,CCNc1nc(N)nc(-c2cc(Cl)ccc2OC)n1,-0.8%
9,Cc1ccsc1CNn1cnnc1SCc1ccccc1F,13.9%
10,Cc1ccc(F)cc1NC(=O)c1cccc(N(C)C)c1,-1.6%
11,O=C(NCc1ccc(Cl)cc1)c1cc2c(nc3sccn32)s1,17.9%
12,CC(=O)Nc1ccc(S(=O)(=O)Nc2cccc(NC(=O)C(C)(C)C)c2)cc1,59.2% (active)
13,O=c1[nH]c(CSc2ncc(-c3ccc(F)cc3)n2Cc2ccco2)nc2ccccc12,21.2%
14,O=C(Nc1c(C(=O)N2CCCCC2)cnn1-c1ccccc1)c1ccco1,-0.7%
15,Cc1[nH]c2ccccc2c1C(=O)CSCC(=O)O,-30.3%
16,CC/C(C)=N/Nc1nc2sc3c(c2c(=O)[nH]1)CC(C)(C)OC3,30.9%
17,COC(=O)Nc1sc2nc(C)cc(C)c2c1-n1cccc1,55.1% (active)
18,CCOC(=O)c1sc(NC(=O)C(CC)Sc2nccn2C)nc1C (stereo not drawn),45.4%
19,Cn1c(=O)oc2cc(S(=O)(=O)N3CCC(C(=O)Nc4ccc(OC(F)(F)F)cc4)CC3)ccc21,-62.7%
20,C=CCn1c(SCC(=O)/C(C#N)=C(\C)N)nc2sc(C)c(C)c2c1=O,38.5%
21,CCc1cc(Br)ccc1NC(=O)C1CCCO1 (stereo not drawn),-2.1%
22,CC1=C(C(=O)Nc2ccc(Cl)cc2)C(c2ccco2)NC(=O)N1 (stereo not drawn),0.4%
23,CCOC(=O)C1CCN(C(=O)Cc2c(C(=O)O)[nH]c3ccccc23)CC1,5.4%
24,CN1CCN(c2ccc(NC(=O)COc3ccc(Cl)cc3Cl)cc2)CC1,-16.8%
25,O=c1c2ccccc2c(-c2ccc(Br)cc2)nn1Cc1ccccc1,21.5%

row,Compound,inhibition
1,CC1CCCCC1NC(=O)CSc1nnc(N)s1 (stereo not drawn),-16.3%
2,CCCS(=O)(=O)N1CCC(C(=O)NCCc2ccc(OC)c(OC)c2)CC1,-5.4%
3,CCc1ccc(NC(=O)CS(=O)CC(=O)NCCCc2ccccc2)cc1 (stereo not drawn),38.5%
4,CCOc1ccc2nc(NCCNS(=O)(=O)c3ccccc3)c(C#N)cc2c1,22.2%
5,O=C1NC(c2cc3c(cc2Cl)OCO3)Oc2ccccc21 (stereo not drawn),26.5%
6,O=C(CSc1nnc(-c2cccs2)n1-c1ccccc1)NCc1ccco1,70.7% (active)
7,COC(=O)c1cc(OC)c(OC)cc1NC(=O)CSc1ccc(C)cc1,21.1%
8,COc1ccc(C(=O)Nc2ccccc2C(=O)N/N=C/c2ccccc2OC)cc1,-11.9%
9,COC(=O)c1c(-c2ccc(C)cc2)csc1N,31.9%
10,Cc1ccc(S(=O)(=O)N2CCOCC2)cc1C(=O)NCc1ccc(F)cc1,31.6%
11,Cn1ncc2c(Nc3cccc4ccccc34)ncnc21,-1.5%
12,CCN(c1ccccc1)S(=O)(=O)c1ccc(N)cc1,-137%
13,COc1ccc(/C=C2/S/C(=N/N=C3\CC4CCC3(C)C4(C)C)NC2=O)cc1 (stereo not drawn),-0.8%
14,CC(=O)Nc1nc(C)c(Cc2ccccc2)c(=O)[nH]1,-0.9%
15,CCCc1nc2ccccc2c(C(=O)OCC(=O)c2ccc3c(c2)NC(=O)CO3)c1CC,-20.4%
16,CC(C)(C)c1cc(CN2CCN(CCC#N)CC2)cc(C(C)(C)C)c1O,4.9%
17,COC(=O)Cn1nc(-c2ccccc2)c2cc(Cl)ccc21,25.2%
18,CCN(CC)CCn1c(=S)[nH]c2ncccc2c1=O,16.3%
19,Cc1ccc(S(=O)(=O)N(CC(=O)NCCSC2CCCCC2)c2ccccc2F)cc1,-9.7%
20,COc1ccc(OC)c(NC(=O)CC(Cc2ccccc2OC)C(=O)O)c1 (stereo not drawn),40.6%
21,CCOC(=O)/C(=C\c1ccc([N+](=O)[O-])cc1)C(=O)c1cc(C(C)=O)c(Nc2ccccc2)s1,76.2% (active)
22,COc1cccc(-c2nnc(NC(=O)c3ccc(S(=O)(=O)N(CC(C)C)CC(C)C)cc3)o2)c1,58.9% (active)
23,COc1ccc(C(=O)Cc2cnn(-c3ccccc3)c2)c(O)c1,5%

# — PubChem BioAssay AID777 (Sanford-Burnham Center for Chemical Genomics, 2007)
